Experimental data reported in ChEMBL document CHEMBL3988442, “University of Dundee, Small-Polar-MMV Screening Library” (2021).
Among all 48,000 compounds or so, about 13,000 (27%) showed an effect of 50% or more. The list shows a part of the results.

Tested on: Wolbachia pipientis
Experiment: Anti-Wolbachia Cell-Based Screen
Type: functional
Set-up: scale not given: in the data most compounds retested in dose-response had high values
Conditions: 5 µM

SMILES	Percent Effect
CCC(=O)N(CC(N)=O)Cc1cccc(Oc2ccccc2)c1	9.242%
Cc1nc(CN2C(=O)CCC23CCN(Cc2ccoc2)CC3)cs1.O=C(O)C(F)(F)F.O=C(O)C(F)(F)F	99.35%
CC(C)N1CCCn2c(nc(CNC(=O)c3nccn3C)cc2=O)C1.O=C(O)C(F)(F)F.O=C(O)C(F)(F)F	-1.312%
O=C(c1cccs1)N1CCc2c(nc(N3CCCCC3)[nH]c2=O)C1	121.5%
CC1CCCCN1C1CN(c2ccnc(C(=O)NCc3ccco3)c2)C1 (configuration not stated)	0.5235%
CCn1c(CN2CCCC(O)(c3ccc(F)cc3)CC2)cnc1SC.O=C(O)CC(O)(CC(=O)O)C(=O)O (configuration not stated)	110.7%
CCc1nccc(CN2CCCC(c3nn(C)c(=O)n3CC)C2)n1 (configuration not stated)	16.29%
Cc1cc2ccccc2n1CCC(=O)N1CCC[C@H]1C(N)=O	-2.793%
Cc1nc(COCc2nc3c(o2)CN(C(=O)c2ccc[nH]2)C3)cs1.O=C(O)C(F)(F)F	-0.815%
O=C(CCC1CCCC1)N1CCC(O)(C(F)(F)F)C1 (configuration not stated)	-0.53%
CCCN1CCC(c2nc3ccc(-c4cccc(OC)c4)cn3n2)CC1.O=C(O)C(F)(F)F	95.04%
CC(=O)N1CCC(NS(=O)(=O)c2cccnc2)CC1	4.265%
CCCC(=O)NCC(=O)NC(c1ccc(Cl)cc1)C(F)(F)F (configuration not stated)	-4.192%
O=C(O)C(F)(F)F.O=C(c1ccncc1)N1C[C@@H]2CCN(c3cccnc3)C[C@@H]2C1	-5.49%
COCCCN1CCC(c2nc3c([nH]2)CC(C)(C)CNC3=O)C1 (configuration not stated)	-5.99%
COc1cc(C)c(C(C)NC(=O)c2cccnc2N(C)C)cc1OC (configuration not stated)	0.4558%
CCCc1nnc(N2CCCC(c3nnc(Cn4ccnc4)n3C)C2)s1 (configuration not stated)	0.1518%
CNc1cc(N2CCC(O)(CNC(=O)c3ccc(C)nc3)C2)ncn1 (configuration not stated)	87.58%
COc1cnc(C2(O)CCN(C(=O)c3ccccn3)CC2)c(OC)n1	107.9%
COCC(c1cccc(C(F)(F)F)c1)N(C)C(=O)c1cc(C)no1 (configuration not stated)	-19.18%
COc1nc2c(cc1C(=O)N1CCCOC(Cn3cccn3)C1)CCC2 (configuration not stated)	0.1052%
Cc1cc(NC(=O)CNC(C)(C)c2ccc3c(c2)OCCO3)no1	-9.405%
Cc1cc(O)cc(=O)n1CCCC(=O)Nc1n[nH]c2cccc(F)c12	106.9%
O=C(Cn1cccn1)NCC(c1cccs1)N1CCCC1 (configuration not stated)	-1.128%
N#Cc1cc(NC(=O)c2cscn2)ccc1N1CCC(O)CC1	-15.52%

SMILES	Percent Effect
CCCNC(=O)c1ccc2c(OC)n(C)nc2c1	-11.42%
CC(=O)N1CCC(Oc2ccc(C#N)cc2)CC1	-9.565%
CN(Cc1ccc2nsnc2c1)C(=O)CCc1cc2n(n1)CCCNC2	-10.43%
CC(C)NC(=O)CCNC(=O)Nc1cnn(-c2ccccc2F)c1	-8.567%
CC(C)N1CC2(CCC1=O)CCN(C(=O)c1cc(F)ccc1Cl)CC2	-13.76%
COc1ccccc1-c1cc(NC(=O)CC2CCS(=O)(=O)C2)[nH]n1 (configuration not stated)	2.425%
CCC1=N[C@@]2(CC[C@@H]3CN(S(=O)(=O)CC)C[C@@H]32)C(=O)N1CCOC	-7.119%
CN(C)C(=O)N1CCn2c(Cn3cccn3)cnc2C1	-38.04%
Cc1ccc(C(C)N(C)CCS(=O)(=O)CCC(N)=O)cc1 (configuration not stated)	1.361%
O=C(O)C(F)(F)F.O=C(c1ccco1)N1C[C@@H]2OCCN(c3ncccn3)[C@@H]2C1	113.8%
COc1ccccc1CNC(=O)Cn1ncc2c1c(C)nn2C	14.16%
Cn1nccc1NCc1cc2cc(F)ccc2o1	98.61%
Cc1nnc2n1CCN(CC(=O)NC(C)c1ccc3ccccc3c1)C2 (configuration not stated)	-2.487%
Cc1cccc(NC(=O)C2CCc3ccccc3N2)c1.Cl (configuration not stated)	2.596%
c1cnc(CC2COCCN(C3CCCCC3)C2)cn1 (configuration not stated)	106.9%
O=C(Nc1ccccc1)C1CCCN(c2cc(-n3cncn3)ncn2)C1 (configuration not stated)	-3.274%
Cn1ccc(N2CCCC(NC(=O)c3ccsc3)C2=O)n1 (configuration not stated)	-23.95%
O=C(NCC1CCN(C(=O)c2ccoc2)CC1)c1ccccc1Br	-10.47%
CCS(=O)(=O)Nc1ccc2c(c1)OCC(C)(C)C(=O)N2C	121.3%
CCN(C(=O)c1cc2c([nH]c1=O)CCCC2=O)C1CCCCC1	14.13%
Cc1ccc(CN(Cc2ccccn2)C2CC(C)(C)NC(C)(C)C2)s1.O=C(O)CC(O)(CC(=O)O)C(=O)O	-1.083%
O=C(O)C(F)(F)F.O=C(O)C(F)(F)F.c1ccc(OCc2nnc3n2CCN(CC2CCOCC2)C3)nc1	15.11%
CCC(C)C(=O)NCc1cccc(OCCN(C)C2CCOCC2)c1 (configuration not stated)	6.512%
N#Cc1cnc(NCc2ccc(C(=O)NC3CC3)cc2)c(Cl)c1	-6.229%
O=C(Cc1ccc2c(c1)OCO2)N[C@@H]1CCNC[C@H]1O	-5.906%

SMILES	Percent Effect
Cc1ccc(N2CCCC(NC(=O)Cc3csc(C)n3)C2=O)cc1 (configuration not stated)	-8.265%
CN(Cc1cn2c(n1)CN(C(=O)C1CCCO1)CC2)Cc1ccco1 (configuration not stated)	5.5%
Cc1cccn2c(=O)cc(CN3CCCC3Cn3cncn3)nc12 (configuration not stated)	14.6%
CC(C)C(Sc1ccccc1)C(=O)N(C)Cc1nnc2n1CCC2 (configuration not stated)	14.25%
N#CCSCCCN1CCN(C(=O)c2cccc(Cl)c2)CC1	87.64%
O=C(c1ccccc1F)N1CCN(CCCn2cncn2)CC1	-12.58%
Cc1nc(C(=O)N2CCN(c3ncccn3)[C@@H]3CS(=O)(=O)C[C@@H]32)cs1	-1.503%
Cc1cc(CN2C[C@@H]3CN(C(=O)c4cccn4C)CCO[C@@H]3C2)no1.O=C(O)C(F)(F)F	9.61%
CCCN1CCC(c2nc3ccc(-c4ccncc4)cn3n2)CC1.O=C(O)C(F)(F)F.O=C(O)C(F)(F)F	100.7%
CCc1noc(CNc2ccc(C(=O)N3CCCC3)cc2C)n1	101.8%
Cc1noc(OCc2csc(C)n2)n1	2.505%
O=C(NC[C@H]1OC[C@@H](NC2CCOCC2)[C@@H]1O)Nc1ccccc1	14.81%
CN(CC1COc2ccccc2O1)C(=O)NCCCn1cncn1 (configuration not stated)	-12.38%
Cc1ccoc1C(=O)NC1CCN(Cc2cccc3c2OCCO3)CC1	4.934%
Cn1c(N)nnc1SCC1OCCc2ccccc21 (configuration not stated)	-8.673%
Cc1ccc(CN(CCCN2CCOCC2)Cc2cnn(C)c2)o1.O=C(O)CC(O)(CC(=O)O)C(=O)O	97.82%
Cc1nn(C)c(C)c1C(C)NC(=O)Nc1cccnc1N1CCCC1 (configuration not stated)	8.996%
O=C(NC[C@@H]1CCCO1)c1cccnc1N1CCCC1c1ccccc1 (some centres not stated)	120.1%
O=C(C1CCOC1)N1CCN(CCn2cccn2)c2ncccc2C1.O=C(O)C(F)(F)F (configuration not stated)	122%
CS(=O)(=O)CC(=O)N1C[C@H]2CCC[C@@]2(COCc2ccncc2)C1.O=C(O)C(F)(F)F	108.3%
O=C(O)COc1ccc(CN2CCCC(Cc3cccnc3)C2)cc1 (configuration not stated)	125.7%
CC(C)C(C(=O)N1CCC(N(C)c2cccnn2)CC1)n1cncn1 (configuration not stated)	6.546%
CC(CNC(=O)NCc1ccc2c(c1)OCO2)CC1(C)OCCO1 (configuration not stated)	-13.46%
CCc1nc(CC(=O)N2CCC(C(=O)N3CCCC3)CC2)cs1	-3.887%
CN(C)c1cc(C2CCCN2C(=O)c2noc3c2CCCC3)ccn1 (configuration not stated)	74.42%

SMILES	Percent Effect
Cc1ccsc1-c1cc(C(=O)O)cc(S(=O)(=O)NCc2ccccn2)c1	-12.11%
COc1ccc(OC)c(CNCCc2cc(F)cc3c2OCOC3)c1	17.88%
CCC(C)CN1CCC(n2cc(C3CCCC3)nn2)CC1 (configuration not stated)	-13.12%
CC(C)CN1C(=O)C2(CCCC2)NC1c1c[nH]nc1-c1cccnc1 (configuration not stated)	-9.401%
NC(=O)c1ccc(CNC(=O)NCc2cc[nH]n2)cc1	0.637%
CN1CCCN(C[C@H]2C[C@H](CO)CN(Cc3cccnc3N)C2)CC1	-5.741%
CCSc1ncc(CN2CCN(c3ccc(C#N)cc3)C(=O)C2)cn1	-0.09513%
N#Cc1ccc(OC2CCN(C(=O)c3ccc4c(c3)OCO4)CC2)nc1	-4.84%
COc1ccccc1NC(=O)C1(c2ccccc2)CCOCC1	98.14%
CC(=O)NCC(=O)N1CCN(CCN(C)C)c2ncccc2C1.O=C(O)C(F)(F)F.O=C(O)C(F)(F)F	-13.2%
N#Cc1ccc(N2CCCN(c3nccs3)CC2)nc1	-14.61%
CN(Cc1ccco1)C(=O)C1CSCN1C(=O)c1cccs1 (configuration not stated)	104.7%
CN1CCCN(c2nccc(-c3c[nH]c4ccc(Br)cc34)n2)CC1	88.95%
Cn1c(Cn2ccnc2)nnc1C1CCN(Cc2cccnc2N)CC1	-5.827%
COc1cccc(-c2nc(CNCCn3cccn3)cs2)c1	-13.66%
Cc1nc(CN2C(=O)C[C@@H]3[C@@H]2CCN3C(=O)C2CCOCC2)cs1	6.269%
N#CCc1ccc(OCC(=O)NS(=O)(=O)c2ccc(Br)s2)cc1	-7.056%
CCn1nccc1CN(C)c1[nH]cnc2nc(C)nc1-2	80.56%
CS(=O)(=O)NCCNC(=O)NC1(c2ccc(F)cc2)CCCC1	1.188%
O=C(c1ccncc1F)N1CCCC1c1nc(-c2ccccc2)n[nH]1 (configuration not stated)	0.33%
O=C(NC[C@H]1OC[C@@H](NC2COC2)[C@@H]1O)c1ccccc1	-18.77%
CSc1ncccc1C(=O)NCCC(O)c1cc(C)oc1C (configuration not stated)	-1.719%
